Laboratory results: the supplement of paper PMC10849652
The full data set covers some 8,800 targets. This sample favours those with a hit. About 0.5% of all pairs of compound and target were hits.

What was measured:
Test in all cases: log2 fold change, soluble protein after heating vs DMSO (PISA); higher = thermal stabilisation; K562 lysate, 10 uM; active = over 0.2 and 3.5 SD of the protein, either way, in both replicates (recomputed)
vemurafenib = compound: CCCS(=O)(=O)Nc1ccc(F)c(C(=O)c2c[nH]c3ncc(-c4ccc(Cl)cc4)cc23)c1F [vemurafenib]
How it was run: (§1)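 Pellets of K562 cells were dounce-homogenised in PBS pH 7.4 with 1 mM MgCl2, and the crude extract was held at 1 mg/mL protein for a 30 min treatment with 10 μM compound. Aliquots were heated for 3 min over 48°C-58°C and pooled before NP-40 was added to 0.5% at 4°C. The supernatant from 21,000xg for 90 min was quantified by TMTpro 16plex LC-MS/MS with channel sums equalised. Values are reported from duplicates as log-two fold change in thermal stability relative to solvent controls.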

[1] = compound: CCCS(=O)(=O)Nc1ccc(F)c(C(=O)c2c[nH]c3ncc(Cl)cc23)c1F
How it was run: as §1

barasertib = compound: CCN(CCCOc1ccc2c(Nc3cc(CC(=O)Nc4cccc(F)c4)[nH]n3)ncnc2c1)CCOP(=O)(O)O [barasertib]
How it was run: as §1

[2] = compound: CC[C@@H]1C(=O)N(C)c2cnc(Nc3ccc(C(=O)NC4CCN(C)CC4)cc3OC)nc2N1C1CCCC1
How it was run: as §1

volasertib = compound: CC[C@@H]1C(=O)N(C)c2cnc(Nc3ccc(C(=O)N[C@H]4CC[C@H](N5CCN(CC6CC6)CC5)CC4)cc3OC)nc2N1C(C)C [volasertib]
How it was run: as §1

[3] = compound: CCn1c(C(=O)N(C2CC2)C2CC2)cc2c3c(ncn3C)c(Nc3cc(C)n(C)n3)nc21
How it was run: as §1

[4] = compound: CCn1cc(-c2ccnc3[nH]c(-c4cccc(CN(C)C)c4)cc23)c(-c2ccc(NC(=O)N(C)C)cc2)n1
How it was run: as §1

[5] = compound: CN1CCC(CNc2ccc3ncc(-c4cccc(OC(F)(F)F)c4)n3n2)CC1
How it was run: as §1

saracatinib = compound: CN1CCN(CCOc2cc(OC3CCOCC3)c3c(Nc4c(Cl)ccc5c4OCO5)ncnc3c2)CC1 [saracatinib]
How it was run: as §1

sotrastaurin = compound: CN1CCN(c2nc(C3=C(c4c[nH]c5ccccc45)C(=O)NC3=O)c3ccccc3n2)CC1 [sotrastaurin]
How it was run: as §1

alvocidib = compound: CN1CC[C@H](c2c(O)cc(O)c3c(=O)cc(-c4ccccc4Cl)oc23)[C@H](O)C1 [alvocidib]
How it was run: as §1

Tubastatin A = compound: CN1CCc2c(c3ccccc3n2Cc2ccc(C(=O)NO)cc2)C1 [Tubastatin A]
How it was run: as §1

[6] = compound: CNC(=O)C1=CC=CC=C1NC2=NC(=NC=C2Cl)NC3=C(C=C(C=C3)N4CCOCC4)OC
How it was run: as §1

defactinib = compound: CNC(=O)c1ccc(Nc2ncc(C(F)(F)F)c(NCc3nccnc3N(C)S(C)(=O)=O)n2)cc1 [defactinib]
How it was run: as §1

[7] = compound: CNc1nc(-c2ccc3c(N)n[nH]c3c2)cc(N2C[C@@H](C(=O)NC3CCCCC3)CC[C@H]2C)n1
How it was run: as §1

encorafenib = compound: COC(=O)N[C@@H](C)CNc1nccc(-c2cn(C(C)C)nc2-c2cc(Cl)cc(NS(C)(=O)=O)c2F)n1 [encorafenib]
How it was run: as §1

[8] = compound: COC(=O)[C@H](CCSC)NC(=O)C1=C(C=C(C=C1)NC[C@H](CS)N)C2=CC=CC=C2
How it was run: as §1

alisertib = compound: COc1cc(Nc2ncc3c(n2)-c2ccc(Cl)cc2C(c2c(F)cccc2OC)=NC3)ccc1C(=O)O [alisertib]
How it was run: as §1

[9] = compound: COc1cc2nc(-c3cc(F)ccc3O)nc(N[C@@H]3CNC[C@H]3C(C)(C)O)c2cc1OC
How it was run: as §1

gefitinib = compound: COc1cc2ncnc(Nc3ccc(F)c(Cl)c3)c2cc1OCCCN1CCOCC1 [gefitinib]
How it was run: as §1

Measured: log2 fold change

CSTF2 (UniProt P33240)
Chain of UniProt P33240 (P33240 whole entry, looked up): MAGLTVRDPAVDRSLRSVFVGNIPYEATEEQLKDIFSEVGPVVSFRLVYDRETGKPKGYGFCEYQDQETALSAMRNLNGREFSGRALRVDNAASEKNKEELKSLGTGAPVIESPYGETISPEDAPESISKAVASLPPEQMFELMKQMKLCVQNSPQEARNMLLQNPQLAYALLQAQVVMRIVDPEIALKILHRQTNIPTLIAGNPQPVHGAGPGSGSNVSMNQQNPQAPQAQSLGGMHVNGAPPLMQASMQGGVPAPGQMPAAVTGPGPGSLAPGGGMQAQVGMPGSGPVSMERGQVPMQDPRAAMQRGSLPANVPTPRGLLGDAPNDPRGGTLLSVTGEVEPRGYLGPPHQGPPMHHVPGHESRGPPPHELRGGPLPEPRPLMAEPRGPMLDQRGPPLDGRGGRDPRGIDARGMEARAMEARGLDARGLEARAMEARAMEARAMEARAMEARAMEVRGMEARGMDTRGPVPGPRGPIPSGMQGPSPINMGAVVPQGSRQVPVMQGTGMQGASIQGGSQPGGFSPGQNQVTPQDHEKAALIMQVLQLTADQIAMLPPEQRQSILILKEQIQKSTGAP
active: barasertib 0.27
inactive: vemurafenib 0.011 | [1] -0.015 | [2] 0.062 | volasertib -0.012 | [3] -0.037 | [4] -0.053 | [5] 0.042 | saracatinib 0.007 | sotrastaurin 0.038 | alvocidib -0.023 | Tubastatin A 0.011 | [6] 0.014 | defactinib -0.016 | [7] 0.024 | encorafenib -0.009 | [8] -0.099 | alisertib 0.03 | [9] 0.011 | gefitinib 0.008

DHRS11 (UniProt Q6UWP2)
Chain of UniProt Q6UWP2 (Q6UWP2 whole entry, looked up): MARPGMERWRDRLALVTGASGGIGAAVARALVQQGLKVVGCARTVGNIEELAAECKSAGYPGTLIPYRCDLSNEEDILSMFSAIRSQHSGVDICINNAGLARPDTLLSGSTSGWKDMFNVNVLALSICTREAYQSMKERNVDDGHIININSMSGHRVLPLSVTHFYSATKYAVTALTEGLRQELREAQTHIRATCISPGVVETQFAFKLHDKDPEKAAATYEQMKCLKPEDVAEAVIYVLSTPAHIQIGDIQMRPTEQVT
inactive: vemurafenib 0.015 | [1] 0.007 | barasertib 0 | [2] -0.019 | volasertib -0.026 | [3] 0.023 | [4] -0.03 | [5] 0.025 | saracatinib 0.013 | sotrastaurin 0.004 | alvocidib -0.001 | Tubastatin A -0.083 | [6] 0.055 | defactinib 0.021 | [7] 0.031 | encorafenib 0.024 | [8] 0.109 | alisertib -0.074 | [9] 0.031 | gefitinib -0.022

COX20 isoform 2 (UniProt Q5RI15)
Chain of UniProt Q5RI15 (Q5RI15 whole entry, looked up): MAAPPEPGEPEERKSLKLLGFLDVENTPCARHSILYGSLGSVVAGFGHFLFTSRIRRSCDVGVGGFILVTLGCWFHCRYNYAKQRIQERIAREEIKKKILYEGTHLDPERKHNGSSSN
inactive: vemurafenib 0.011 | [1] -0.011 | barasertib -0.329 | [2] 0.144 | volasertib 0.021 | [3] -0.015 | [5] -0.232 | saracatinib -0.015 | sotrastaurin 0.001 | alvocidib 0.102 | Tubastatin A -0.012 | [6] 0.01 | defactinib -0.007 | [7] 0.06 | encorafenib -0.103 | [8] 0.022 | alisertib 0.001 | [9] -0.033 | gefitinib -0.009
active: [4] 0.623

COG7 (UniProt P83436)
Chain of UniProt P83436 (P83436 whole entry, looked up): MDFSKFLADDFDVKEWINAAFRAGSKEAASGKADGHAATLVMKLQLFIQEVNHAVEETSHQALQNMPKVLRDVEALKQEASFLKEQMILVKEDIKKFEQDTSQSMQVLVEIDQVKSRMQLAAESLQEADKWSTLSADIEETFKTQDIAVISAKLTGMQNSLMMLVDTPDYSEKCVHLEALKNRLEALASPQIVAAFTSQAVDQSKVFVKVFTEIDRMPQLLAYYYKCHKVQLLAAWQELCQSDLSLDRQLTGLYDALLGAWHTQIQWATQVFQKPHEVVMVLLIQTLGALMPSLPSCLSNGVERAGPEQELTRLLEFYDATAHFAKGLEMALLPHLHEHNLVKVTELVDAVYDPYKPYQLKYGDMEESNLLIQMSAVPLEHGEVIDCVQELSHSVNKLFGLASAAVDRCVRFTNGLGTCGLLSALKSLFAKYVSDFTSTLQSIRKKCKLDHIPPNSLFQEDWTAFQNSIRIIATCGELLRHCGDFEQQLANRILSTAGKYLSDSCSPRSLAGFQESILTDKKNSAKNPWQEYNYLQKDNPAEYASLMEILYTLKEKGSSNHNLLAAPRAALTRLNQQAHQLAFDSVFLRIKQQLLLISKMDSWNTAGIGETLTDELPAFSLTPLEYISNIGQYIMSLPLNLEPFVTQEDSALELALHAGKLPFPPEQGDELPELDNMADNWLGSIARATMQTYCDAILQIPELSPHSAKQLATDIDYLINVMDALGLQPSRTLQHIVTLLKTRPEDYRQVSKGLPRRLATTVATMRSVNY
inactive: vemurafenib 0.003 | [1] 0.018 | barasertib 0.017 | [2] -0.054 | volasertib -0.076 | [3] -0.003 | [4] -0.209 | [5] -0.019 | saracatinib 0.05 | sotrastaurin 0.039 | alvocidib 0.019 | Tubastatin A -0.114 | [6] -0.02 | defactinib 0.056 | [7] -0.047 | encorafenib 0.028 | [8] 0.035 | alisertib 0.014 | [9] 0.012 | gefitinib 0.004

CHUK (UniProt O15111)
Chain of UniProt O15111 (O15111 whole entry, looked up): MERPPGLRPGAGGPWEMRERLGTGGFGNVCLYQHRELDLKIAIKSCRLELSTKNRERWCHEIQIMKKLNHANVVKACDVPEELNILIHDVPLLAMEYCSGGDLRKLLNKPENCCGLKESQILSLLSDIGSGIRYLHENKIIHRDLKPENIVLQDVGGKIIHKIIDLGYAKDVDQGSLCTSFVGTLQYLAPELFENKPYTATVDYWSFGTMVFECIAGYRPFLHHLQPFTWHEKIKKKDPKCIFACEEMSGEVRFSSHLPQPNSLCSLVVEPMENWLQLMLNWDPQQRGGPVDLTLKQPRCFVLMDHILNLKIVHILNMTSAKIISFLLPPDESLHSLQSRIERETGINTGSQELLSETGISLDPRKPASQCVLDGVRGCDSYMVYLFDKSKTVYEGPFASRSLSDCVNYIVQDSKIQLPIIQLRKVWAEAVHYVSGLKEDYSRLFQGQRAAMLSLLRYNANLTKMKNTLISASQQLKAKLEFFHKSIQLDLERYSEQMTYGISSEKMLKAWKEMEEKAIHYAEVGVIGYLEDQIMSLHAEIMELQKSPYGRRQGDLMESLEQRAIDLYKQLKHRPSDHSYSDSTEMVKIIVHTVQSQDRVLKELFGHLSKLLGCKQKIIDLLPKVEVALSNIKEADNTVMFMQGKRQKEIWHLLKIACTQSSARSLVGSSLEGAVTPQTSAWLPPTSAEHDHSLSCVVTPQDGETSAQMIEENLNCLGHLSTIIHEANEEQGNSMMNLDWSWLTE
inactive: vemurafenib 0.026 | [1] 0.001 | barasertib 0.059 | [2] -0.095 | volasertib -0.047 | [3] -0.045 | [4] 0.111 | [5] -0.097 | saracatinib 0.059 | sotrastaurin 0.017 | alvocidib 0.029 | Tubastatin A -0.203 | [6] 0.077 | defactinib 0.089 | [7] -0.039 | encorafenib -0.021 | [8] 0.121 | alisertib 0.018 | [9] 0.052 | gefitinib -0.06

CLP1 (UniProt Q92989)
Chain of UniProt Q92989 (Q92989 whole entry, looked up): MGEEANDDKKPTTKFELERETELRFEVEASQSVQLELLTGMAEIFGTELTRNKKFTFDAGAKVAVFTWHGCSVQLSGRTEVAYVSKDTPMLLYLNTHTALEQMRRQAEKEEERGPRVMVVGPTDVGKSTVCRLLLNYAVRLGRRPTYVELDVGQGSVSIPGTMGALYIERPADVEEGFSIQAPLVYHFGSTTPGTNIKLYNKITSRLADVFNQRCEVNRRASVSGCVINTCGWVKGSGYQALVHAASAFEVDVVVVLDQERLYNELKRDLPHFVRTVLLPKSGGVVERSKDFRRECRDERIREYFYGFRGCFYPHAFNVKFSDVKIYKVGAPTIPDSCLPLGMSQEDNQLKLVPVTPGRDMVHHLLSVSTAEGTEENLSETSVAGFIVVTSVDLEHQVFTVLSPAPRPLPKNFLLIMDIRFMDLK
inactive: vemurafenib -0.035 | [1] 0 | barasertib 0.03 | [2] -0.045 | volasertib -0.05 | [3] 0.015 | [4] -0.13 | [5] 0.096 | saracatinib 0.115 | sotrastaurin 0.036 | alvocidib -0.103 | Tubastatin A -0.179 | [6] 0.004 | defactinib 0.071 | [7] -0.037 | encorafenib 0.02 | [8] 0.023 | alisertib -0.002 | [9] 0.031 | gefitinib 0.033

COG2 (UniProt Q14746)
Chain of UniProt Q14746 (Q14746 whole entry, looked up): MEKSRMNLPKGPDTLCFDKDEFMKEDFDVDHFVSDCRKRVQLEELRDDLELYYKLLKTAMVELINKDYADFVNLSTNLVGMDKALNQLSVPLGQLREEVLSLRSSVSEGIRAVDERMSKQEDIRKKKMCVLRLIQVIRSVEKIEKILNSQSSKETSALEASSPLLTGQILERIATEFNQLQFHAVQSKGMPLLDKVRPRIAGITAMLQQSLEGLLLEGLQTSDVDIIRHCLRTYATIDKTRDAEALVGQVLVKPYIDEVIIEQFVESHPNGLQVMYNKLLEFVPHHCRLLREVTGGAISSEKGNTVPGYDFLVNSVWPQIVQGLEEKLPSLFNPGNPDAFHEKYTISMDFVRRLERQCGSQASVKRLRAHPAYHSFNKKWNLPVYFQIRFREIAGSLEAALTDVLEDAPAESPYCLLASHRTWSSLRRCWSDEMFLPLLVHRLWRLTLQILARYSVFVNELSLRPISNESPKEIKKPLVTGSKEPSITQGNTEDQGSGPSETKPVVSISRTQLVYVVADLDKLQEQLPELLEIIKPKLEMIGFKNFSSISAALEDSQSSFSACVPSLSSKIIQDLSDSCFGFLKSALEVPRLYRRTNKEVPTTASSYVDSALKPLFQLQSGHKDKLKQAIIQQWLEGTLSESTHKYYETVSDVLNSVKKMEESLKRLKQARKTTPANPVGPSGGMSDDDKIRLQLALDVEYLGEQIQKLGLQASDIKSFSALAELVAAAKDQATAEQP
inactive: vemurafenib 0.023 | [1] 0.012 | barasertib 0.077 | [2] -0.052 | volasertib -0.088 | [3] 0.106 | [4] 0.032 | [5] -0.093 | saracatinib 0.002 | sotrastaurin 0.037 | alvocidib -0.032 | Tubastatin A -0.114 | [6] -0.009 | defactinib 0.05 | [7] 0.028 | encorafenib -0.009 | [8] 0.052 | alisertib 0.021 | [9] -0.022 | gefitinib -0.039

DHRS3 (UniProt O75911)
Chain of UniProt O75911 (O75911 whole entry, looked up): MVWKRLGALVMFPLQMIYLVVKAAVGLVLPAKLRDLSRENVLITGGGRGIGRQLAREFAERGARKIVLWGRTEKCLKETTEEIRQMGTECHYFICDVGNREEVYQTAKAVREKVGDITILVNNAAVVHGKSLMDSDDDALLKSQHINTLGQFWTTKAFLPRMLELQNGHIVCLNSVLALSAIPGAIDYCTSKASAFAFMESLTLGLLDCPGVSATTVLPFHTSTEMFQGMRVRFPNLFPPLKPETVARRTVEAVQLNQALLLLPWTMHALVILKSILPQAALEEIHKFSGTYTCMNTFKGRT
inactive: vemurafenib 0.082 | [1] 0.012 | barasertib -0.01 | [2] -0.03 | volasertib 0.033 | [3] -0.041 | [4] -0.061 | [5] 0.034 | saracatinib 0.029 | sotrastaurin 0.013 | alvocidib -0.013 | Tubastatin A 0.105 | [6] 0.043 | defactinib -0.006 | [7] 0.085 | encorafenib -0.044 | [8] 0.151 | alisertib -0.006 | [9] -0.011 | gefitinib 0.071
